Values without a mark were called inactive. Calls of active or inactive are those of the source. No stated cut-off is given here; in the data, active means remaining activity below about 50%; inactive means the rest.
Each compound was assayed against Phospholipase D2 (Homo sapiens) (UniProt O14939) (assay: cellular phospholipase D2 activity inhibition – cell-based, HEK293, single concentration (AID 602143;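 further: tested at 200 nM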)). Conditions: HEK293 cellular PLD2 activity, percent of control; stronger effect = lower value.
Phospholipase D2 (Homo sapiens), sequence (O14939 whole entry, looked up): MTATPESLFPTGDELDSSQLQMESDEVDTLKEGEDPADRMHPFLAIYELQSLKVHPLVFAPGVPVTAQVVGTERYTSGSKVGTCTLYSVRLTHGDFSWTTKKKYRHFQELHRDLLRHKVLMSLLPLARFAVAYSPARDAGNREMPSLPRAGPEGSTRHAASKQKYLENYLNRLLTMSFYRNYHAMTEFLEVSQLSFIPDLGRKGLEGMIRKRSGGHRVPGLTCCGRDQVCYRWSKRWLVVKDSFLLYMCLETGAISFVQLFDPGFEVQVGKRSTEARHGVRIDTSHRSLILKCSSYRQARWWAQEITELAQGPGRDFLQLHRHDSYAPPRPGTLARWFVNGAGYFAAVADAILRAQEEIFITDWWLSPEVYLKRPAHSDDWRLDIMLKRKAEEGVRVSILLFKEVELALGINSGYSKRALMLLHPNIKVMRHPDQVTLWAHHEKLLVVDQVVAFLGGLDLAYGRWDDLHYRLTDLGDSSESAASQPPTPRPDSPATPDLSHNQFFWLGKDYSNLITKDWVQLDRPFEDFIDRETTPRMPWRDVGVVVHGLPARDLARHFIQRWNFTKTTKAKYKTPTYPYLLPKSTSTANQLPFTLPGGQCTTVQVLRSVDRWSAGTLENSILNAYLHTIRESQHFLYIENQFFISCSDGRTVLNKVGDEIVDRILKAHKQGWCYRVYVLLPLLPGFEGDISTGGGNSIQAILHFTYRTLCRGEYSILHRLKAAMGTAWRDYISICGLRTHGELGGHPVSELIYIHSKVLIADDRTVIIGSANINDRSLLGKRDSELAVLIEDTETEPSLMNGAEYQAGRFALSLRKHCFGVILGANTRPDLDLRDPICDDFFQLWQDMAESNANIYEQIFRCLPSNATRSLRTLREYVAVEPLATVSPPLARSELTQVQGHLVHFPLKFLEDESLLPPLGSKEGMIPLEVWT
Phospholipase D2 (Homo sapiens), sequence (O14939 whole entry, looked up): as above
Compound C[C@@H](CN1CCC2(CNCc3ccccc32)C1)NC(=O)c1ccc2ccccc2c1 (some centres not stated) has a remaining activity of 91%. O=C(NCCN1CCC(n2c(=O)[nH]c3ccccc32)CC1)Nc1cccc(C(F)(F)F)c1 was tested, and the remaining activity was 131%. Work on C[C@@H](CN1CCC2(C=Cc3ccccc32)CC1)NC(=O)c1cnc2ccccc2c1 yielded a remaining activity of 77.4%. In the case of O=c1[nH]c2ccccc2n1C1CCN(CCNS(=O)(=O)c2ccc(Cl)cc2)CC1, the remaining activity was 115%. CC(C)[C@@H](CN1CCC(n2c(=O)[nH]c3ccccc32)CC1)NC(=O)c1ccc(F)cc1 showed a remaining activity of 82%. With O=C(NCCN1CCC(n2c(=O)[nH]c3ccccc32)CC1)C(c1ccccc1)(c1ccccc1)c1ccccc1 the remaining activity was 93.2%. For O=c1[nH]c2ccccc2n1C1CCN(CCNC(=S)Nc2ccc(Cl)c(Cl)c2)CC1, the remaining activity was 93.9%. In the case of O=C(NCCN1CCN(c2ccccn2)CC1)c1ccc(F)cc1, the remaining activity was 101%. Cc1ccc(S(=O)(=O)NCCN2CCC(n3c(=O)[nH]c4ccccc43)CC2)cc1 was tested, and the remaining activity was 77.3%. O=C(NCCN1CCC(n2c(=O)[nH]c3ccccc32)CC1)Nc1ccccc1C(F)(F)F showed a remaining activity of 114%. Work on O=C(NCCN1CCC(n2c(=O)[nH]c3ccccc32)CC1)c1ccc2ccc3c4c2c1CC=C4CC=C3 yielded a remaining activity of 79.2%. Work on Cn1c(C2CCN(CC3(N)CCCC3)CC2)nc2ccccc21 (tested in a mixture with another compound) yielded a remaining activity of 118%. O=C(N[C@@H](Cc1ccccc1)CN1CCC(n2c(=O)[nH]c3ccccc32)CC1)c1ccc2ccccc2c1 gave a remaining activity of 96.7%. With O=C(NCCN1CCC(C(=O)NCC2CC2)CC1)c1ccc2ccccc2c1 the remaining activity was 108%. In the case of O=C(NCCN1CCC2(C=Cc3ccccc32)CC1)c1ccc2ccccc2c1, the remaining activity was 119%. O=C(NCCN1CCC(n2c(=O)[nH]c3ccccc32)CC1)c1cccc2ccc3ccccc3c12 was tested, and the remaining activity was 65.9%. With NC1(CN2CCC(c3nc4ccccc4[nH]3)CC2)CCCC1 (tested in a mixture with another compound) the remaining activity was 105%. For C[C@H](N)CN1CCC(c2nc3ccccc3n2C)CC1 (tested in a mixture with another compound), the remaining activity was 81.2%. Work on O=C(N[C@@H](Cc1ccccc1)CN1CCC(n2c(=O)[nH]c3ccccc32)CC1)c1ccc(F)c(F)c1 yielded a remaining activity of 124%. Cn1c(=O)n(C2CCN(CCNC(=O)c3ccc4ccccc4c3)CC2)c2ccccc21 showed a remaining activity of 52.7%. In the case of COc1cccc(N2CCN(CCNC(=O)c3ccc(F)cc3)CC2)c1, the remaining activity was 100%. O=C(NCCN1CCC2(CC1)CCN(c1ccccc1)C2=O)c1cnc2ccccc2c1 was tested, and the remaining activity was 42.3% (active). O=c1[nH]c2ccccc2n1C1CCN(CCN2CCCC2)CC1 was tested, and the remaining activity was 93.8%. For COc1cccc(N2CCN(CCNC(=O)c3ccc(Cl)cc3)CC2)c1, the remaining activity was 109%. CN(C)c1cccc2c(S(=O)(=O)NCCN3CCC(n4c(=O)[nH]c5ccccc54)CC3)cccc12 gave a remaining activity of 112%. CS(=O)(=O)NCCN1CCC(n2c(=O)[nH]c3ccccc32)CC1 showed a remaining activity of 96.5%. Work on CC(=O)c1cccc(NC(=O)NCCN2CCC(n3c(=O)[nH]c4ccccc43)CC2)c1 yielded a remaining activity of 118%.

From PubChem BioAssay AID602143 (Vanderbilt Specialized Chemistry Center, 2011)
